Screening results: PubChem, National Center for Advancing Translational Sciences (NCATS)
Pf growth 96h: inhibits malaria parasite growth, 96 h | P. falciparum luciferase reporter growth, 96 h | Potency, µM (top dose mostly 28.7 µM), for the others: at the highest dose activity change, negative = inhibition, usual class: inhibitors | hit rate 6.9% among 320,000 | AID 504834; also: potency is read from the fitted curve at half-maximal effect; % is scaled to controls: 0 for no effect and ±100 for the full control effect
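Parasite growth measured via integrated firefly luciferase reporter in P. falciparum. Infected erythrocytes at 2% hematocrit, 0.05% parasitemia final were treated 96 hours at 37 C under 5% CO2, and luminescence was read.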
Cycloheximide cs: counter-screen for Shiga toxin inhibitors: cycloheximide protein synthesis inhibition; cell reporter, cycloheximide protein synthesis inhibition counterscreen; max response, %; hit rate 12% among 300,000; in the data active = max response mostly above about 13%, no sharp cut-off; inactive = mostly below about 14%; also: read at 38.3 µM for the half of the compounds with a filed dose; 0% is about no effect
Pf growth 48h: inhibits P. falciparum growth in the first generation, 48 h | P. falciparum luciferase growth in erythrocytes, 48 h | Potency, µM (series often up to 28.7 µM), without a hit: at the highest dose activity change, negative = inhibition, usual class: inhibitors | hit rate 5.9% among 310,000 | AID 504832; also: potency is read from the fitted curve at half-maximal effect; % is scaled to controls: 0 for no effect and ±100 for the full control effect
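Erythrocytes infected with P. falciparum carrying an integrated firefly luciferase reporter (2% hematocrit, 0.1% parasitemia final) were exposed to compounds in RPMI 1640 with 0.5% Albumax at 37 C, 5% CO2. Growth inhibition was scored as reduced luminescence.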
Shiga toxin inh: blocks Shiga toxin action in Vero cells | hit rate 9.2% among 290,000 | inhibition, % at 38.7 µM | AID 2315 | Vero cells, Shiga toxin protein synthesis inhibition reporter; in the data active = inhibition mostly above about 28%, no sharp cut-off; inactive = mostly below about 43%; also: 0% is about no effect
HCMV inh: blocks human cytomegalovirus replication | HFF cells, HCMV-luciferase reporter, 72 h; hits give low values | activity change, negative = inhibition, % at 57.5 µM | hit rate 4.5% among 410,000 | AID 1259415; in the data active = activity change below about -60%; inconclusive = no clear call, values can overlap the other calls; inactive = above about -39%; also: % is scaled to controls: 0 for no effect and ±100 for the full control effect
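Steps: HFFs plated, 16 h 37C; compounds added; HCMV-luciferase added to MOI 1 PFU/cell; 72 h 37C; OneGlo reagent, 5 min room temperature; luminescence read, normalized to controls.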
Numbers without * were called inactive. Compounds with a hit are over-represented: about 20% of the library has one in this group of screens. Unless noted, calls follow the shape of the dose curve; as a rule, active = well fitted inhibition curve with a large enough effect; inconclusive = small, poorly fitted or top-dose-only effect, or another doubt; inactive = no such curve, though single readings can be large or run the other way.

Screening O=C(Nc1ccccc1)c1ccc(NC(=O)C2CC2)cc1 returned Pf growth 96h 5.8%, Cycloheximide cs 31.7*, Pf growth 48h 103.9% and Shiga toxin inh 41.8*.
`O=C(COC(=O)c1ccco1)Nc1ccc2c(c1)OCCO2` gave Pf growth 96h -15.3%, Cycloheximide cs 56.2*, Pf growth 48h 0.2%, Shiga toxin inh 79.3* and HCMV inh -11.4.
`CCOc1ccc(S(=O)(=O)Nc2cccnc2)cc1` gave Cycloheximide cs 10.3, Pf growth 48h 33.7%, Shiga toxin inh 0.2 and HCMV inh -16.3.
`CC(C)(C)n1nnnc1CN(Cc1cccnc1)Cc1ccccc1Cl` gave Cycloheximide cs -2.0, Pf growth 48h 14.7µM*, Shiga toxin inh -20.5 and HCMV inh -36.8.
For NNC(=S)NC1CC2CC1C1C=CCC21 (stereo unspecified) the results were Pf growth 96h inconclusive, Cycloheximide cs 12.1*, Pf growth 48h inconclusive, Shiga toxin inh 27.7 and HCMV inh -19.2.
CCC1CCCCN1C(=O)CCCOc1ccccc1 (stereo unspecified) was read as Pf growth 96h 89.1%, Cycloheximide cs 43.5*, Shiga toxin inh 47.2 and HCMV inh -18.7.
Screening CCOc1cc(/C=N/NC(=O)c2cccc([N+](=O)[O-])c2)ccc1OS(=O)(=O)c1ccccc1 returned Pf growth 96h inconclusive, Cycloheximide cs -2.6, Pf growth 48h 11.7µM*, Shiga toxin inh 20.1 and HCMV inh -8.9.
`O=C(CCCOc1ccc(Cl)cc1)N1CCCCC1` gave Cycloheximide cs 40.3*, Pf growth 48h 70.3%, Shiga toxin inh 85.5* and HCMV inh 23.3.
For CC(=O)Nc1ccc(Nc2cc(C)nc3c(-c4ccc(Cl)cc4)cnn23)cc1 the results were Pf growth 96h 167.2%, Cycloheximide cs 52.4*, Pf growth 48h 89.0%, Shiga toxin inh 35.7* and HCMV inh -70.1*.
O=C(COc1ccccc1[N+](=O)[O-])OCC(=O)c1ccc(Br)s1 was read as HCMV inh 25.5.
For O=C(CSc1nncc2ccccc12)Nc1ccccc1 the results were Pf growth 96h -6.5%, Cycloheximide cs 13.4, Pf growth 48h inconclusive, Shiga toxin inh -6.9 and HCMV inh 4.3.
For COC(=O)C1=C(c2ccccc2OCc2ccccc2)C[C@@H]2CC[C@H]1N2C(=O)NC1CCN(Cc2ccccc2)CC1 the results were Pf growth 96h inconclusive, Pf growth 48h 13.1µM* and HCMV inh -27.5.
For CCOc1ccc(S(=O)(=O)NCc2ccc3c(c2)OCO3)cc1 the results were Pf growth 96h inconclusive, Cycloheximide cs -4.0, Pf growth 48h inconclusive and HCMV inh 11.1.
For CCCCNC(=O)CN1C(=O)NC(CCc2ccccc2)C1=O (stereo unspecified) the results were Pf growth 96h 15.8%, Cycloheximide cs -0.1, Pf growth 48h -0.6%, Shiga toxin inh -8.1 and HCMV inh 1.9.
`COc1ccccc1NC(=O)CN(Cc1ccco1)C(=O)c1ccc(N2CCCC2=O)cc1` gave HCMV inh 52.3.
Screening O=C(Cn1ncc2c3ccccc3n(Cc3ccccc3F)c2c1=O)NC1CCCCCC1 returned HCMV inh 5.5.
Screening COc1ccc(-c2ccc(F)cc2)cc1[C@H]1[C@H]2C=CC[C@@H](C)[C@@H]2C(=O)N1Cc1ccccc1 returned Pf growth 96h inconclusive, Cycloheximide cs -6.1, Pf growth 48h 11.7µM*, Shiga toxin inh -1.1 and HCMV inh -15.8.
Cc1ccc(C(=O)c2cc3ccccc3o2)cc1C was read as Pf growth 96h 159.5%, Cycloheximide cs 39.0*, Shiga toxin inh 59.1* and HCMV inh 76.0.
`Cc1ccccc1CNC(=O)Cc1ccccc1[N+](=O)[O-]` gave Pf growth 96h inconclusive, Cycloheximide cs 58.4*, Pf growth 48h 77.3%, Shiga toxin inh 61.9* and HCMV inh 101.6.
For O=Cc1ccccc1OCc1ccc2c(c1)OCO2 the results were Pf growth 96h inconclusive, Cycloheximide cs 46.1*, Pf growth 48h 21.3%, Shiga toxin inh 100.0* and HCMV inh 59.7.
Screening CN1C(=O)/C(=C/c2ccc(OCc3cccc(F)c3)cc2)NC1=S returned Pf growth 96h inconclusive, Cycloheximide cs -0.8, Pf growth 48h 10.1%, Shiga toxin inh -2.4 and HCMV inh -13.8.
`Cc1nn(-c2ccccc2)c2c1N(CC(=O)N1CCN(c3cccc(Cl)c3)CC1)C(=O)CS2` gave HCMV inh 6.8.
O=C(N/N=C/c1cccc([N+](=O)[O-])c1)c1nc2ccccc2c(=O)[nH]1 was read as Pf growth 96h 60.4%, Cycloheximide cs 18.5*, Pf growth 48h 99.5%, Shiga toxin inh 32.7 and HCMV inh -30.2.
`O=C(Nc1ccc(O)cc1)c1cccc(Oc2ccc([N+](=O)[O-])cc2)c1` gave Pf growth 96h inconclusive, Cycloheximide cs 2.2, Pf growth 48h -3.4%, Shiga toxin inh 14.8 and HCMV inh -33.2.
COc1cccc(C(=O)NCC(=O)NCc2cc(=O)n(C)c(=O)n2C)c1OC was read as Pf growth 96h 0.2%, Cycloheximide cs -2.3, Pf growth 48h -0.8%, Shiga toxin inh -6.1 and HCMV inh -2.2.
Cc1ccc(C(=O)N2CCCc3ccccc32)c(F)c1F was read as Pf growth 96h inconclusive, Cycloheximide cs 9.7, Pf growth 48h -19.1% and HCMV inh -19.3.
Screening Fc1cccc(CSc2ccc(-c3ccc4c(c3)OCO4)nn2)c1 returned Pf growth 96h 73.8%, Cycloheximide cs 11.0, Pf growth 48h 14.3%, Shiga toxin inh 11.5 and HCMV inh inconclusive.
CCC(C)(C)C1CCc2[nH]nc(C(=O)NN)c2C1 (stereo unspecified) was read as Pf growth 96h inconclusive, Cycloheximide cs 38.0*, Pf growth 48h inconclusive, Shiga toxin inh 52.6* and HCMV inh -30.9.
`CCN1CCN(CCCNC(=O)c2ccc3c(c2)NC(=O)c2ccccc2S3)CC1` gave Pf growth 96h 8.28µM*, Cycloheximide cs -3.3, Pf growth 48h 14.7µM*, Shiga toxin inh 0.9 and HCMV inh -2.9.
Screening CCCNC(=O)c1ccccc1NC(=O)c1ccc2c(c1)NC(=O)C(C)S2 (stereo unspecified) returned Pf growth 96h inconclusive, Cycloheximide cs 12.2, Pf growth 48h inconclusive, Shiga toxin inh 14.6 and HCMV inh 15.2.
COc1ccccc1[C@@]1(C)ON(c2ccccc2C(F)(F)F)C1=O was read as Pf growth 96h 1.04µM*, Pf growth 48h 1.47µM* and HCMV inh -3.5.
COc1ccc(CCNC(=O)C23CN(Cc4ccccc4)CC2C(c2ccc([N+](=O)[O-])cc2)=NO3)cc1 (stereo unspecified) was read as Pf growth 96h inconclusive, Cycloheximide cs 6.9, Pf growth 48h 5.22µM*, Shiga toxin inh 8.2 and HCMV inh 12.7.
`COc1ccc(/C(O)=C2/C(=O)C(=O)N(CCN(C)C)C2c2ccc(OC)c(OC)c2)c(C)c1` (stereo unspecified) gave Pf growth 96h 19.0%, Cycloheximide cs -1.2, Pf growth 48h -22.8%, Shiga toxin inh 8.7 and HCMV inh -71.1*.
